Source: ChEMBL document CHEMBL5606460, “ASAP - DENV-2 NS2B-NS3 protease fluorescence single point” (2024)
Hit rate of the full screen: of about 2,000 compounds, about 110 (5.5%) showed an effect of 50% or more. What follows is part of a selection rich in strong results, with near analogues and random picks from the rest.

Biological target: Genome polyprotein (dengue virus type 2) (UniProt P29990)
[1] = Thailand/16681/1984, Concentration 25.0 uM, Number of replicates 1.0

Cc1cc(CO)c2cccc(Nc3nonc3C(N)=O)c2n1
inhibition (Thailand/16681/1984, Concentration 49.95 uM, Number of replicates 2.0, Standard deviation 1.5271718368293243 %): 11% | inhibition (Thailand/16681/1984, Concentration 99.9 uM, Number of replicates 2.0, Standard deviation 3.697399383401008 %): 23.8%

Cc1cc(CO)c2cccc(Cc3ccccc3NC(=O)Cc3cccc(CN)c3)c2n1
inhibition (Thailand/16681/1984, Concentration 49.95 uM, Number of replicates 2.0, Standard deviation 1.4858035354408357 %): -0.82% | inhibition (Thailand/16681/1984, Concentration 99.9 uM, Number of replicates 2.0, Standard deviation 1.2081673980721888 %): 5.26%

Cc1cc(CO)c2cccc(Cc3cccc(C(=O)Nc4cc(O)[nH]n4)c3)c2n1
inhibition (Thailand/16681/1984, Concentration 49.95 uM, Number of replicates 2.0, Standard deviation 1.1139101860624252 %): 16.1% | inhibition (Thailand/16681/1984, Concentration 99.9 uM, Number of replicates 2.0, Standard deviation 0.5605490390974336 %): 35%

Cc1cc(CO)c2cccc(Cc3ccccc3C(=O)Nc3cccc(C(N)=O)c3)c2n1
inhibition (Thailand/16681/1984, Concentration 49.95 uM, Number of replicates 2.0, Standard deviation 0.1803817681308647 %): 4.23% | inhibition (Thailand/16681/1984, Concentration 99.9 uM, Number of replicates 2.0, Standard deviation 0.18828716821235608 %): 9.06%

Cc1cc(CO)c2cccc(Cc3cccc(C(=O)Nc4cccc(C(N)=O)c4)c3)c2n1
inhibition (Thailand/16681/1984, Concentration 49.95 uM, Number of replicates 2.0, Standard deviation 0.8487279472032775 %): 0.063% | inhibition (Thailand/16681/1984, Concentration 99.9 uM, Number of replicates 2.0, Standard deviation 0.25943340872226184 %): 4.4%

Cc1cc(CO)c2cccc(Cc3ccccc3C(=O)Nc3nonc3C(N)=O)c2n1
inhibition (Thailand/16681/1984, Concentration 49.95 uM, Number of replicates 2.0, Standard deviation 0.20481615067396447 %): 9.42% | inhibition (Thailand/16681/1984, Concentration 99.9 uM, Number of replicates 2.0, Standard deviation 0.252245853764608 %): 28.4%

Cc1cc(CO)c2cccc(CC(=O)Nc3nonc3C(N)=O)c2n1
inhibition (Thailand/16681/1984, Concentration 49.95 uM, Number of replicates 2.0, Standard deviation 0.10454576349345478 %): 97.1% | inhibition (Thailand/16681/1984, Concentration 99.9 uM, Number of replicates 2.0, Standard deviation 0.006921524049853062 %): 99%

O=Cc1ccc(N2CCC(C(=O)NCc3ccc(C(F)(F)F)nc3)CC2)cc1
inhibition [1]: 14.9%

CC(C)(CO)NC(=O)c1cc(Cl)cc(OCc2ccccn2)c1
inhibition (Thailand/16681/1984, Concentration 49.5 uM, Number of replicates 2.0, Standard deviation 3.9117339361958243 %): -3.57% | inhibition (Thailand/16681/1984, Concentration 99.01 uM, Number of replicates 2.0, Standard deviation 3.9139588683287148 %): -3.56% | inhibition (Thailand/16681/1984, Concentration 198.0 uM, Number of replicates 2.0, Standard deviation 3.978479645326132 %): -2.33%

O=Cc1ccc(N2CCC(C(=O)N3CCS[C@H]3c3ccc([N+](=O)[O-])cc3)CC2)cc1
inhibition [1]: 10.8%

CNC(=O)c1cc(Cl)ccc1NS(=O)(=O)c1ccc(Cn2cncn2)cc1
inhibition (Thailand/16681/1984, Concentration 49.5 uM, Number of replicates 2.0, Standard deviation 0.7766096317793165 %): -1.89% | inhibition (Thailand/16681/1984, Concentration 99.01 uM, Number of replicates 2.0, Standard deviation 1.2995063622910579 %): -0.333% | inhibition (Thailand/16681/1984, Concentration 198.0 uM, Number of replicates 2.0, Standard deviation 1.6197418261994996 %): 2.7%

CS(=O)(=O)N1CCC(NC(=O)C2CCN(c3ccc(C=O)cc3)CC2)CC1
inhibition [1]: 12%

O=Cc1ccc(N2CCC(C(=O)Nc3ncnc(Cl)c3Cl)CC2)cc1
inhibition [1]: 10.5%

C=CCN(Cc1cccc(OC)c1)C(=O)C1CCN(c2ccc(C=O)cc2)CC1
inhibition [1]: 13.3%

Cc1ccc(NC(=O)C2CCN(c3ccc(C=O)cc3)CC2)cc1I
inhibition [1]: 9.87%

Cc1cc(CO)c2cccc(Cc3ccccc3NC(=O)Cc3nnc(C)[nH]3)c2n1
inhibition (Thailand/16681/1984, Concentration 49.95 uM, Number of replicates 2.0, Standard deviation 1.0489246346930539 %): 2.09% | inhibition (Thailand/16681/1984, Concentration 99.9 uM, Number of replicates 2.0, Standard deviation 0.8121374020252716 %): 10.7%

O=Cc1ccc(N2CCC(C(=O)NCc3ccc(-c4ccccn4)cc3)CC2)cc1
inhibition [1]: 6.55%

CC(=O)N[C@@H](CCCN)C(=O)Nc1cccc2c(CO)cc(C)nc12
inhibition (Thailand/16681/1984, Concentration 99.9 uM, Number of replicates 2.0, Standard deviation 2.7664513641226787 %): 9.57%

CC(=O)N[C@@H](CCCCN)C(=O)Nc1ccccc1Cc1cccc2c(CO)cc(C)nc12
inhibition (Thailand/16681/1984, Concentration 49.95 uM, Number of replicates 2.0, Standard deviation 0.842601818478522 %): -5.54% | inhibition (Thailand/16681/1984, Concentration 99.9 uM, Number of replicates 2.0, Standard deviation 0.16339684106206548 %): 1.8%

CC(=O)N[C@@H](Cc1ccc(CN)cc1)C(=O)Nc1cccc2c(CO)cc(C)nc12
inhibition (Thailand/16681/1984, Concentration 49.95 uM, Number of replicates 2.0, Standard deviation 0.08390662036506401 %): 24.9% | inhibition (Thailand/16681/1984, Concentration 99.9 uM, Number of replicates 2.0, Standard deviation 0.3339864632910001 %): 96.3%

CC(=O)N[C@@H](Cc1ccc(O)cc1)C(=O)Nc1cccc2c(CO)cc(C)nc12
inhibition (Thailand/16681/1984, Concentration 49.95 uM, Number of replicates 2.0, Standard deviation 2.4752459751189644 %): -9.17% | inhibition (Thailand/16681/1984, Concentration 99.9 uM, Number of replicates 2.0, Standard deviation 3.123465853915667 %): -9.54%

CC(=O)N[C@@H](CCCN)C(=O)Nc1ccccc1Cc1cccc2c(CO)cc(C)nc12
inhibition (Thailand/16681/1984, Concentration 49.95 uM, Number of replicates 2.0, Standard deviation 1.2344771467866291 %): -4.07% | inhibition (Thailand/16681/1984, Concentration 99.9 uM, Number of replicates 2.0, Standard deviation 0.6037374205287288 %): 4.36%

CC(=O)N[C@@H](CCCCN)C(=O)Nc1cccc2c(CO)cc(C)nc12
inhibition (Thailand/16681/1984, Concentration 49.95 uM, Number of replicates 2.0, Standard deviation 0.7189645441339965 %): 35.5% | inhibition (Thailand/16681/1984, Concentration 99.9 uM, Number of replicates 2.0, Standard deviation 0.1513618084697797 %): 97.4%

Cn1cc(NC(=O)c2ccccc2C(F)(F)F)c(-c2ccc(F)nc2)n1
inhibition (Thailand/16681/1984, Concentration 49.5 uM, Number of replicates 2.0, Standard deviation 3.6499634215033607 %): -3.01% | inhibition (Thailand/16681/1984, Concentration 99.01 uM, Number of replicates 2.0, Standard deviation 1.5811035342397435 %): -2.37% | inhibition (Thailand/16681/1984, Concentration 198.0 uM, Number of replicates 2.0, Standard deviation 0.8634737807980869 %): -2.26%

O=Cc1ccc(N2CCC(C(=O)Nc3c(Cl)cncc3Cl)CC2)cc1
inhibition [1]: 12.4%

Cc1cc(CO)c2cccc(Cc3ccccc3C(=O)NCC(=O)O)c2n1
inhibition (Thailand/16681/1984, Concentration 49.95 uM, Number of replicates 2.0, Standard deviation 0.8422599232434016 %): 38.5% | inhibition (Thailand/16681/1984, Concentration 99.9 uM, Number of replicates 2.0, Standard deviation 0.5627042603428867 %): 64.9%

Cc1cc(CO)c2cccc(Cc3cccc(C(=O)NCC(N)=O)c3)c2n1
inhibition (Thailand/16681/1984, Concentration 49.95 uM, Number of replicates 2.0, Standard deviation 0.5174294413229081 %): 2.44% | inhibition (Thailand/16681/1984, Concentration 99.9 uM, Number of replicates 2.0, Standard deviation 1.3216010889796208 %): 17.6%

Cc1cc(CO)c2cccc(Cc3cccc(C(=O)NCC(=O)O)c3)c2n1
inhibition (Thailand/16681/1984, Concentration 49.95 uM, Number of replicates 2.0, Standard deviation 0.8336363408632846 %): 63.2% | inhibition (Thailand/16681/1984, Concentration 99.9 uM, Number of replicates 2.0, Standard deviation 0.025873444538655716 %): 79.2%

Cc1cc(CO)c2cccc(Cc3cccc(C(=O)NC[C@H](C)O)c3)c2n1
inhibition (Thailand/16681/1984, Concentration 49.95 uM, Number of replicates 2.0, Standard deviation 1.3417230059830858 %): -6.96% | inhibition (Thailand/16681/1984, Concentration 99.9 uM, Number of replicates 2.0, Standard deviation 0.8544771145149516 %): -2.86%

Cc1cc(CO)c2cccc(Cc3ccccc3C(=O)NCC(N)=O)c2n1
inhibition (Thailand/16681/1984, Concentration 49.95 uM, Number of replicates 2.0, Standard deviation 0.5253345885233084 %): 1.79% | inhibition (Thailand/16681/1984, Concentration 99.9 uM, Number of replicates 2.0, Standard deviation 0.6122918820772879 %): 9.88%

Cc1cc(CO)c2cccc(Cc3ccccc3C(=O)NC[C@H](C)O)c2n1
inhibition (Thailand/16681/1984, Concentration 49.95 uM, Number of replicates 2.0, Standard deviation 0.37872955767016525 %): -3.03% | inhibition (Thailand/16681/1984, Concentration 99.9 uM, Number of replicates 2.0, Standard deviation 0.20409716758521712 %): 0.577%
